Test results as given in ChEMBL document CHEMBL2218924, “A broad activity screen in support of a chemogenomic map for kinase signalling research and drug discovery” (Biochem J, 2013).

molecular target: Platelet-derived growth factor receptor alpha (Homo sapiens) (UniProt P16234); details: at 1 µM
Sequence (P16234 whole entry): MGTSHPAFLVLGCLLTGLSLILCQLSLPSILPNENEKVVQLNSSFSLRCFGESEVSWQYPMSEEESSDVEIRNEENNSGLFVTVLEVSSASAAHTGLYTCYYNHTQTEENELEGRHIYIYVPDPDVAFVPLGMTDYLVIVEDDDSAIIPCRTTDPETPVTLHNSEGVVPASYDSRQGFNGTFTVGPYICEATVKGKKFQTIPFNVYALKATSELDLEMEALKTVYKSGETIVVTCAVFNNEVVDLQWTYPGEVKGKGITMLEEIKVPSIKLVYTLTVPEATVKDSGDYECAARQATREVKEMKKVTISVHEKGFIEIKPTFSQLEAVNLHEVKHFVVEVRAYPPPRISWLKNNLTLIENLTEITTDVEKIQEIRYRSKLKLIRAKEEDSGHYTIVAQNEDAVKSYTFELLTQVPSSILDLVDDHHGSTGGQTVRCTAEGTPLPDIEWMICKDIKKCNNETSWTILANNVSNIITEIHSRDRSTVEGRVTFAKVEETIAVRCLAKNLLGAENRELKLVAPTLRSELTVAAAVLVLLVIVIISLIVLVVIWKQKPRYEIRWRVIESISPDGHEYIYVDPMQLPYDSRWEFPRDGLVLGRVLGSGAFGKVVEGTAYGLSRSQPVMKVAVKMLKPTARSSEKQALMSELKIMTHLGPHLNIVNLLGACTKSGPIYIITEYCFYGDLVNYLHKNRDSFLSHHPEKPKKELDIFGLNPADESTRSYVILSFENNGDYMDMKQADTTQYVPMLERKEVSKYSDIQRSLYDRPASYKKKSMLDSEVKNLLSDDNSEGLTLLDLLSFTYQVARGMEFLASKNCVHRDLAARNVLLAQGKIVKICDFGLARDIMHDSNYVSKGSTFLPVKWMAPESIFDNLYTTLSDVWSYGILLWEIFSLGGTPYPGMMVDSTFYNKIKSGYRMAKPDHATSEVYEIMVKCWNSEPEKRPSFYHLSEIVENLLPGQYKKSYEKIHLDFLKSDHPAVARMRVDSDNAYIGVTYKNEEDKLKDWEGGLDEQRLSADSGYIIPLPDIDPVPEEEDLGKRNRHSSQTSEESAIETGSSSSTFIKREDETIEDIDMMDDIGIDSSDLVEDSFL

Row | Structure (SMILES) | residual activity [%]
1 | COc1ccc2c(c1)c(C1=C(c3c[nH]c4ccccc34)C(=O)NC1=O)cn2CCCN(C)C | 106
2 | c1ccc(-c2cnc(Nc3ccc(OCCN4CCCC4)cc3)s2)cc1 | 7
3 | NCCNc1ncc(C(N)=O)c(Nc2cccc(C(F)(F)F)c2)n1 | 107
4 | O=C(O)/C=C/c1cc(Br)c(Br)c(Br)c1Br | 100
5 | CC(C)(C)c1nc2c3ccc(F)cc3c3c(=O)[nH]ccc3c2[nH]1 | 102
6 | O=C1Cc2c([nH]c3ccc([N+](=O)[O-])cc23)-c2ccccc2N1 | 109
7 | COc1cc2ncnc(Nc3cccc(Cl)c3)c2cc1OC | 104
8 | CCN(CC)CCNC(=O)c1c(C)[nH]c(/C=C2\C(=O)Nc3ccc(Cl)cc32)c1C | 2
9 | COc1cc2nccc(Oc3ccc(NC(=S)NC(=O)c4ccccc4C)cc3)c2cc1OC | 7
10 | CN(C)S(=O)(=O)c1ccc2c(c1)/C(=C/c1cc3c([nH]1)CCCC3)C(=O)N2 | 33
11 | O=C(CCCc1ccc(-c2ccccc2F)cc1)Nc1ccc(O)cc1 | 103
12 | Oc1cccc(-c2nc(N3CCOCC3)c3oc4ncccc4c3n2)c1 | 127
13 | O=C(c1ccccc1)c1ccc(N2CCOCC2)cc1O | 113
14 | CCOC(=O)c1c(C)[nH]c(/C=C2\C(=O)Nc3ccccc32)c1C | 43
15 | N#C/C(=C\c1ccc(O)c(O)c1)C(=O)NCc1ccccc1 | 122
16 | O=C(Nc1ccc(Cl)cc1)c1ccccc1NCc1ccncc1 | 39
17 | Nc1ncnc2[nH]nc(Nc3ccc(F)cc3)c12 | 105
18 | COc1ccc(-c2cnc3c(-c4ccsc4)cnn3c2)cc1 | 99
19 | Cn1c2ccccc2c2c3c(c4c5ccccc5n(CCC#N)c4c21)CNC3=O | 98
20 | CCCCc1c(-c2ccc(OC)cc2)[nH]c2nccnc12 | 105
21 | Cn1sc(=O)n(Cc2ccccc2)c1=O | 100
22 | COc1cc2c(cc1OC)-c1n[nH]c(Nc3cccc(F)c3)c1C2 | 2
23 | O=C(c1cc2cc(O)ccc2[nH]1)c1cc2cc(O)ccc2[nH]1 | 46
24 | CC(C)(C)n1nc(Cc2cccc3ccccc23)c2c(N)ncnc21 | 116
25 | Nc1ncnc2c1c(-c1ccc(Oc3ccccc3)cc1)cn2C1CCCC1 | 17
26 | O=C1NC(=O)c2c1c1c3ccccc3[nH]c1n1cncc21 | 96
27 | NC(=O)Nc1sc(-c2ccc(F)cc2)cc1C(N)=O | 41
28 | O=C1Nc2ccc(Cl)cc2/C1=C/c1cc(Cl)c(O)c(Cl)c1 | 60
29 | CCCC(=O)Oc1ccc2[nH]c(C(=O)c3cc4ccccc4[nH]3)cc2c1 | 108
